# Test results taken from the OligoGym collection.
# Biological target: ZNF384
# Experiment: pooled miR-30 sensor sort-seq; sequence = guide strand
# Settings: shRNA
# Also: reference of the scale not given here.
row,Sequence,sensor-assay potency score (higher = more potent)
1,TTGGACTCTGTGTCCATACTGA,-0.198
2,AATGTCAGTGAGCACATCCGGC,-0.852
3,TTGAGCCTGAGCCTGAGCCTGG,-0.986
4,TTATCTTTGTTGTGTTGCCGTC,0.0211
5,TTGTGTTCTCGATCTGACCTGA,0.373
6,TTGGAGTAGAATGTCAGTGAGC,-0.969
7,TTGATGAACATTGTGTTCTCGA,0.78

# Biological target: ZNF428
# Experiment: as above
# Settings: shRNA
row,Sequence,sensor-assay potency score (higher = more potent)
1,TCTGAGAGAGTGTATTCTGAAT,-1.43
2,AGAGAGTGTATTCTGAATCAGA,-1.95
3,TCATCTTCTTCCAAGCTGGCGT,-0.345
4,TGAATCAGAGGAATGCTCGGGG,0.32
5,TAAGACAACACAGACCGGCAGT,0.279
6,TCTAAGACAACACAGACCGGCA,-0.807
7,TTCCTCTTCGGAGTCCGGCTCT,-0.361
8,ATATTCAGGATCGTCAGTGGTC,-0.14
9,TTCTTCCTCTTCGGAGTCCGGC,-1.03
10,TCACCTTGTAGCCAGGATCATA,-1.68
11,TTCTAAGACAACACAGACCGGC,0.28
12,TCATCATCTTCTTCCAAGCTGG,-0.45

# Biological target: ZNF471
# Experiment: as above
# Settings: shRNA
row,Sequence,sensor-assay potency score (higher = more potent)
1,TGTGACATCTCTGATGTCGAGC,-0.679
2,TTTGCCAGTGTGACATCTCTGA,-0.159
3,TTTCTTGTGTTTTATTACCATA,-1.3
4,TTCTCCAACATCATACTCCTGT,0.565
5,TTAAGGATAACTTTCTTCTGAA,-0.561
6,TTCTCTGATGTACAGTACGGGA,-1.32
7,TACTCTTTGATGCTGAGTGAGT,-0.705
8,TTGATGTTGAGTAAGATTGGAA,-0.353
9,TAAACATCTCATGACTTCCCAT,-0.174
10,TAACTTTCTTCTGAACGCCTTC,-0.31

# Biological target: ZNF480
# Experiment: as above
# Settings: shRNA
row,Sequence,sensor-assay potency score (higher = more potent)
1,TTCATCTGGAAATAGCTCCAGT,0.626
2,TTTCTGATGTCGTACAAGGAGC,-1.17
3,TTGATGTTTAGTAAGGCTGGAA,-0.447
4,TTTCAACTTGATTACATCCATT,-1.17
5,TGAATTGTAACTAAAAACCTTG,-0.76
6,TAACTTGTGTCTGAATGCCTTG,-0.708
7,TTGAATTGTAACTAAAAACCTT,-0.157
8,TTCTCTAAGGTGTACTTTCTGT,-0.808
9,TTAGTGATAACTTGTGTCTGAA,-0.0434
10,TAATTGGTTTGTCTTCTGCATT,-1.51
